Source: PubChem BioAssay (EPA / NIEHS)
Records with an inconclusive call do not appear. The source made the active and inactive calls. How the source made its calls: active means hit-call score of the fitted dose curve at least 0.9, where 1 is the maximum; inconclusive means response in the unintended direction; inactive means score below 0.9.

system: not listed separately; assay: Tanguay_ZF_120hpf_ActivityScore_legacy: (Legacy) Oregon State University Tanguay Lab 120 Hour Post-fertilization zebrafish Assay Score for Activity (AID 2283742)
Procedure, shortened: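 Dechorionated 5D embryos, one per well, static exposure 6–120 hpf, 28C, sealed and dark; final DMSO 0.64% (vol/vol). Brightfield binary scoring of mortality plus 18 endpoints; gain-of-signal fit versus DMSO baseline.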

| SMILES | outcome |
| --- | --- |
| CCCCCCCC=O | inactive |
| CCNc1cccc(C)c1 | inactive |
| NCC1(Cc2noc(=O)[nH]2)CCCCC1 | inactive |
| Cc1cccc(C)c1O | inactive |
| NCCO | inactive |
| C1CCC(SSC2CCCCC2)CC1 | inactive |
| Cc1ccc(N(C)C)cc1 | inactive |
| CCCCCCCCCCCC(=O)OC | inactive |
| Nc1nc(N)c2nc(CNc3ccc(C(=O)N[C@@H](CCC(=O)O)C(=O)O)cc3)cnc2n1 | inactive |
| CCCCOC(=O)CCCCCCCCC(=O)OCCCC | inactive |
| CC(=O)OCCOCCOCCOC(C)=O | inactive |
| CCCCCCCCCCCCCO | inactive |
| CCCCCCCCCCO | inactive |
| Cc1ccc(C)c(O)c1C | inactive |
| CCCCCC(=O)O | inactive |
| Cc1cc(=O)[nH]c(=S)[nH]1 | inactive |
| CC(=O)Oc1ccccc1C(=O)O | inactive |
| CCCCCCCCCCC | inactive |
| O=[N+]([O-])C(CO)(CO)CO | inactive |
| Cc1ccccc1Cl | inactive |
| CCOC(=O)CCC(=O)OCC | inactive |
| CCCCCCC(=O)OCC | inactive |
| Cc1ccc(C(C)C)c(O)c1 | inactive |
| CN1CCCC1=O | inactive |
| Clc1cc(Cl)c(Cl)cc1Cl | inactive |
| CN[C@H]1CC[C@@H](c2ccc(Cl)c(Cl)c2)c2ccc(S(N)(=O)=O)cc21 | inactive |
| CC(=O)C(C)=CC1C(C)=CCCC1(C)C (centres undefined) | inactive |
| CCCCCCCCCCCCCCCCCC(=O)O | inactive |
| CNCc1cc(F)ccc1Oc1ccc(Cl)c(Cl)c1 | inactive |

system: Thyroperoxidase (TPO), gene 445522; assay: CCTE_Simmons_GUA_TPO: CCTE's Guaiacol Assay for Thyroperoxidase (TPO) Inhibition, Simmons Lab (AID 2283750)
Procedure, shortened: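 Porcine thyroid microsomes (25 ug) in 200mM potassium phosphate, preincubated 30 s at 37C with compound (8 concentrations, 5 nM–87.5 uM) and 35mM guaiacol; 1mM H2O2 starts reaction. Absorbance change at 450nm over first 80 s; loss of signal versus DMSO, three replicates.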

| SMILES | outcome | AC50 |
| --- | --- | --- |
| CCNc1cccc(C)c1 | inactive | – |
| Cc1cccc(C)c1O | inactive | – |
| Cc1ccc(N(C)C)cc1 | – | 95.1 µM (active) |
| Cc1ccc(C)c(O)c1C | inactive | – |
| Cc1cc(=O)[nH]c(=S)[nH]1 | – | 7.71 µM (active) |
